Source: PubChem (National Center for Advancing Translational Sciences (NCATS))
In the library only some 12% were active in any assay of this set; here they are far more common.
BAZ2B inh – inhibitors of human BAZ2B bromodomain; Q9UIF8; 360,000 compounds, 4.4% hits; Potency, µM (series often up to 114 µM), usual class: inhibitors; AlphaScreen BAZ2B-H3K14Ac peptide displacement; further: nearly all actives have a fitted effect of over 60% in size
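Multi-concentration screen (max 110 uM) measuring displacement of acetylated histone H3 peptide from BAZ2B by AlphaScreen, using 50 nM protein, 50 nM peptide and 10 ug/mL streptavidin donor plus Ni-chelate acceptor beads.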
G9a inh – inhibitors of human histone lysine methyltransferase G9a; Q96KQ7; G9a H3K9 monomethylation, AlphaScreen, 2 h; AID 504332; 350,000 compounds, 8.8% hits; Potency, µM (series often up to 102 µM), hits mostly inhibitors; further: nearly all actives have a fitted effect of over 75% in size
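AlphaScreen read-out: biotin-H3K9 peptide (500 nM) methylation by 20 nM enzyme with 20 uM SAM, 2 h at room temperature after 15 min compound preincubation; anti-monomethyl H3K9 antibody plus donor/acceptor beads, 10 min dark.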
JMJD2A Tudor – inhibitors of human JMJD2A Tudor domain; Potency, µM (highest dose often 114 µM), most hits filed as inhibitors; AID 504339; AlphaScreen JMJD2A-Tudor / H3K4me3 peptide binding; 390,000 compounds, 4.4% hits; O75164; further: nearly all actives have a fitted effect of over 50% in size
L3MBTL1 inh – L3MBTL1 (human) inhibition; AlphaScreen L3MBTL1–H3K9me1 peptide binding; Potency, µM (series often up to 57.1 µM), hits mostly inhibitors; 230,000 compounds, 0.66% hits; AID 485360; further: nearly all actives have a fitted effect of over 60% in size
Target sequence (Q9Y468 whole entry, looked up): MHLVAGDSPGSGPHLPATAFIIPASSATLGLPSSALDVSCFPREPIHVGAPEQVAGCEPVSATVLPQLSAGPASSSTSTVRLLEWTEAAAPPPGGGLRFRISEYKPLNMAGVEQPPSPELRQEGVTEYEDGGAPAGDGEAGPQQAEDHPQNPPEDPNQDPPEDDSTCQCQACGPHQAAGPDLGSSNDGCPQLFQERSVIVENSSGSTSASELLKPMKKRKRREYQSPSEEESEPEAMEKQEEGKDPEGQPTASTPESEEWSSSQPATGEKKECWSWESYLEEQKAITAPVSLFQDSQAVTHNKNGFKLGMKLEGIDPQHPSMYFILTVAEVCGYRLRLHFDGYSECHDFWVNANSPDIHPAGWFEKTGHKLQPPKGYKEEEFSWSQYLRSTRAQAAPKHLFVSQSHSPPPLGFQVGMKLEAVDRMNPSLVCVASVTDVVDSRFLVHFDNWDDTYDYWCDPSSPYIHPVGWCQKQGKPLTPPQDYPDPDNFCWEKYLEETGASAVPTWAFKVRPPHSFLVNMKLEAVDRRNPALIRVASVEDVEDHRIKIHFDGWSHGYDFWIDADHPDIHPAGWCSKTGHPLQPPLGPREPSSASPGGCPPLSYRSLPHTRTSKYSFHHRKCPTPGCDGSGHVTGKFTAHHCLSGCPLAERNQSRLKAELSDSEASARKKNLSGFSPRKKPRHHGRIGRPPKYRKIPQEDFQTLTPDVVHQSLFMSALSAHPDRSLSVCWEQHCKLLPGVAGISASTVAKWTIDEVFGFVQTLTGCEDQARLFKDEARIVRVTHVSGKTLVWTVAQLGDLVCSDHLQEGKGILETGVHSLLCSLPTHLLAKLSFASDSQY
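Displacement of a biotinylated histone H3(1-15) peptide monomethylated at Lys9 (75 nM) from L3MBTL1 (50 nM) was measured by AlphaScreen after a 30 min room-temperature compound incubation; cefsulodin titration served as intraplate control.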
Sfp inh – inhibitors of Bacillus subtilis Sfp phosphopantetheinyl transferase; Biochemical Sfp PPTase activity, qHTS; Potency, µM, most hits filed as inhibitors; 310,000 compounds, 3.5% hits;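 further: the enzyme is Sfp with the accession as filed and its product quenches rhodamine fluorescence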
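Fluorescence-quenching assay with 15 nM Sfp, 5 uM rhodamine-CoA and 12.5 uM BHQ-2-labelled ybbR peptide in pH 7.6 Hepes/MgCl2 buffer. Enzyme was pre-incubated with compound for 15 min at room temperature. Rate was taken from the 30-min fluorescence change (525/598 nm).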
HP1b binding inh – HP1-beta chromodomain-methylated histone interaction inhibition; AlphaScreen HP1-beta / biotin-H3K9me3 peptide binding; Potency, µM (top dose mostly 114 µM), most hits filed as inhibitors; 390,000 compounds, 0.56% hits; further: nearly all actives have a fitted effect of over 70% in size
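AlphaScreen: HP1-beta (50 nM) preformed 30 min with biotin-H3(1-18)K9me3 peptide (50 nM) in PBS pH 7.4, 0.01% Tween-20. Compound added for 30 min at RT, then streptavidin donor/nickel chelate acceptor beads (10 ug/mL) for 30 min.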
A number is an active result; 0 = inactive; ? = inconclusive; - = no result given; [ ] = another dose, or the depositor's remark. The call rests on the fitted dose curve; in most records, active means well fitted curve in the direction sought with a large enough effect; inconclusive means small, poorly fitted or top-dose-only effect, or another doubt; inactive means no such curve, though single readings can be large; an effect the other way counts as inactive or inconclusive.

SMILES	BAZ2B inh	G9a inh	JMJD2A Tudor	L3MBTL1 inh	Sfp inh	HP1b binding inh
Cc1nc(NC(=O)C2CCCC2)sc1Cc1ccc2c(c1)OCO2	50µM	?	?	0	0	0
CS(=O)(=O)N1CCN(C(=O)CCC2CCCC2)CC1	0	0	0	0	0	0
C#CCOCCOCCOCCNc1nc(N2CCN(C(=O)Cn3cc(CCCN=C(N)N)nn3)CC2)nc(N2CCN(C(=O)[C@H]([C@@H](C)O)n3cc(CCCCN)nn3)CC2)n1	0	0[2.33 µM]	0	0	-	0
O=C(/C=C/c1ccccc1)NC(=S)NNC(=O)c1ccco1	0	10µM	0	0	0	0
CCC1(C)NC(C(=O)O)Cc2c1[nH]c1ccccc21 (stereo unspecified)	0	?	0	0	0	0
Cc1ccccc1C(=O)Nc1cc2c(cc1N1CCOCC1)n(C)c(=O)n2C	50.1µM	0	0	-	-	0
Cc1ccc(CCNC(=O)C(C)n2nc(C)c3c(C)n(-c4ccccc4)nc3c2=O)cc1 (stereo unspecified)	0	0	0	-	0	0
CC(C)(C)c1ccc(/C=N/Nc2nncn2N)cc1	0	40µM	0	0	0	0
Cc1nc(-c2ccc(S(=O)(=O)N3CCCN(CCc4ccccc4)CC3)s2)cs1	56.2µM	50.1µM	?	0	0	0
O=C(NCC1CCCO1)c1onc(CSc2ccccc2)c1C(=O)O (stereo unspecified)	?	0[0.501 µM]	0	0	0	0
CCOC(=O)c1cc(NC(=O)c2ccc(C)cc2)c(=O)n2c1oc1ccccc12	0	0	0	-	-	0
COc1ccc(NC(=O)N(C2CCCCC2)C(C)c2ccco2)c(OC)c1 (stereo unspecified)	?	45µM	?	0	0	0
CCOC(=O)C1CCN(C2=C(NS(=O)(=O)c3ccc(Br)cc3)C(=O)c3ccccc3C2=O)CC1	5.6µM	8.9µM	7.9µM	-	0	7.1µM
CCCSc1nnc(CNS(=O)(=O)c2ccc(C)cc2)n1C	0	0	0	-	0	0
CN1CCN(C(c2ccc(Cl)cc2Cl)c2sc3nc(-c4ccco4)nn3c2O)CC1 (stereo unspecified)	0	0	0	-	-	0
CC(=O)c1ccc(NC(=O)CCCSc2nc(-c3ccco3)cc(C(F)(F)F)n2)cc1	0	0	0	-	-	0
CCOC(=O)c1sc(=S)[nH]c1C	-	-	14µM	-	-	?
COc1cc2c(cc1OC)CN(c1nc(CN3CCCC3)nc3sc(C)c(C)c13)CC2	79µM	35µM	?	0	?	0
C#CCOCCOCCOCCNc1nc(N2CCN(C(=O)Cn3cc(CCCN=C(N)N)nn3)CC2)nc(N2CCN(C(=O)[C@H]([C@@H](C)CC)n3cc(CCCN=C(N)N)nn3)CC2)n1	?	22µM	-	0	0	-
Cc1csc2nc(-c3cccc(NC(=O)c4c(F)cccc4F)c3)cn12	0	0	?	-	-	0
Cc1ccc(NC(=O)CSCC(=O)NCc2cccc(C(F)(F)F)c2)cc1	0	0	0	0	-	0
CCCn1c(SCc2nc3ccccc3s2)n[nH]c1=O	0	56µM	?	0	0	0
Nc1ccc(C(=O)Nc2ccc3c(O)cc(S(=O)(=O)O)cc3c2)cc1	-	-	56µM	-	-	0
Cc1cccn2c(=O)c(C(=O)NCCc3ccccc3)c(O)nc12	0	0	0	-	-	0
CN(CC(=O)Nc1ccc(Cl)cc1)S(=O)(=O)c1cccc2cccnc12	0	45µM	0	-	0	0
SMILES	BAZ2B inh	G9a inh	JMJD2A Tudor	L3MBTL1 inh	Sfp inh	HP1b binding inh
CCOc1ccc(N(CC(=O)NCc2ccco2)S(C)(=O)=O)cc1	?	0	0	0	56µM	0
CCC(=O)N1N=C(c2ccc(NS(C)(=O)=O)cc2)CC1c1ccc(N(C)C)cc1 (stereo unspecified)	-	45µM	?	-	0	0
C=CCN1C(=O)/C(=C2/C(=O)N(CC(=O)O)c3ccccc32)S/C1=N/c1nccs1	12.6µM	0[2.33 µM]	-	7.94µM	0	-
O=C(Nc1ccccc1)c1ccc(-c2ccccc2)s1	-	?	0	-	0	0
O=C1CC(c2nc3ccccc3n2Cc2c(F)cccc2Cl)CN1c1cccc(C(F)(F)F)c1 (stereo unspecified)	0	0	0	-	-	0
CCCCSc1nc(C)cc(SCC(=O)N/N=C/c2ccccc2)n1	0	0	0	-	0	0
CC(=Nc1ccccc1)C1=C(O)COC1=O	?	0	0	-	0	0
CCc1ccc(NS(=O)(=O)c2ccc3[nH]cc(C(=O)N(C)Cc4ccco4)c(=O)c3c2)cc1	?	89.1µM	0	0	0	0
COc1cc(OC)cc(-c2nc3ccccc3c(=O)n2OC(=O)c2ccc(Br)cc2)c1	?	?	20µM	0	0	0
O=C(c1cc(-c2ccc(Cl)c(Cl)c2)on1)N1CCCCCC1	0	0	0	-	0	0
CC(C)(C)Nc1cccccc1=O	0	45µM	0[11.4 µM]	0	0	0
COC(=O)c1ccc(NC(=O)CC2C(=O)N(c3cccc(F)c3)C(=O)N2CC(C)C)cc1 (stereo unspecified)	0	0	0	-	-	0
Cc1ccc2nc(NC(=O)c3ccc(N4C(=O)CCC4=O)cc3)sc2c1	?	11µM	0	0	0	0
CC(C)Cc1cc(C(=O)NCc2ccc(Cl)cc2)no1	0	0	0	-	-	0
Cc1ccn2c(-c3n[nH]c(=S)n3Cc3ccccc3)c(C)nc2c1	0	7.1µM	3.5µM	0	0	?
CC(OC(=O)c1ccc([N+](=O)[O-])s1)C(=O)NC1CCCCC1C (stereo unspecified)	0	0[12.7 µM]	0	0	-	0
CCOc1ccc(Cn2c(C)nc([N+](=O)[O-])c2SCC(O)CCl)cc1[N+](=O)[O-] (stereo unspecified)	0	?	0	-	0	0
CCC(=O)NC(NC(=S)Nc1ccc(S(N)(=O)=O)cc1)C(Cl)(Cl)Cl (stereo unspecified)	0	8.91µM	0	0	0	0
COc1ccc(C2/C=C\CN(C(=O)CC(C)(C)C)C(C)C(=O)N2Cc2ccc(F)cc2)cc1 (stereo unspecified)	-	-	0	-	0	0
COc1ccc(CC(=O)Nc2nccs2)cc1OC	0	?	0	0	0	0
CCCCC(=O)NNC(=S)NC(=O)CCC	0	10µM	50µM	0	79µM	0
Cn1c(=O)[nH]c(=O)c2c1nc(N1CCN(c3cccc(Cl)c3)CC1)n2CCCc1ccccc1	0	17.8µM	-	0	0	-
Clc1ccc(Cn2c3c(c4ccccc42)CCc2cc4ccccc4nc2-3)cc1	-	-	0	-	-	0
CC(=O)c1ccc2c(c1)C1C=CCC1C(c1cc3c(cc1Br)OCO3)N2 (stereo unspecified)	0	0[2.33 µM]	0	?	-	0
Cc1occc1C(=O)NCc1ccco1	?	0	0	0	0	0
CCOC(=O)c1oc2ccccc2c1NC(=O)c1ccco1	0	?	0	-	0	0
c1ccc(C[n+]2c(-c3ccccc3)csc2Nc2ccccc2)cc1	7.94µM	11.2µM	?	0	0	25.1µM
